Results on six compounds are retold here after PubChem BioAssay (NCATS).

The structures appear in SMILES notation. Records with an inconclusive call do not appear. Active and inactive are the calls of the source. Unless noted, the call rests on the fitted dose curve; in most records, active means well fitted curve in the direction sought with a large enough effect; inconclusive means small, poorly fitted or top-dose-only effect, or another doubt; inactive means no such curve, though single readings can be large; an effect the other way counts as inactive or inconclusive.

Test [1] concerns the target Lysosomal acid glucosylceramidase (Homo sapiens) (UniProt P04062). Nature of the test: Glucocerebrosidase-p2 (AID 348; in the data active means potency below about 10 µM; further: potency means the concentration at half of the fitted maximal effect). To be noted: purified GBA, blue fluorogenic substrate, 40 min. In short, it runs like this: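 Normal human glucocerebrosidase (0.2 nM) with blue fluorogenic substrate (80 uM final) in citrate/phosphate pH 5.9 with 10mM sodium taurocholate, 0.01% tween-20; 40 min RT, NaOH/glycine stop; fluorescence Ex 365/Em 440; AC50 from a titration from 0.6 nM upwards.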

Test [2] has as its target Cytochrome P450 1A2 (Homo sapiens) (UniProt P05177). Kind of test: p450-cyp1a2 (AID 410; calls by dose curve; further: potency means the concentration at half of the fitted maximal effect). The conditions noted are these: recombinant CYP1A2, luciferin-ME demethylation, luminescence; series mostly up to 57 µM. In short, it runs like this: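 20nM CYP1A2, 100uM Luciferin-ME (=Km), 100mM KPO4; cpd 10 min RT; +NADPH regen, 60 min RT; stop/detect 20 min; luminescence. Normalized to furafylline 57 uM = full inhibition.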

Test [3] is described as follows: NFAT Signaling Pathway (AID 444; active means well fitted curve in either direction with a large enough effect, not every such curve was filed as active;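 further: carbachol stimulus at about its EC50 of 1 µM final; on the % scale 0 is the no-effect control and ±100 the full control effect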). The conditions noted are these: Jurkat NFAT-bla M1, carbachol, beta-lactamase ratio, 5 h; at 7.69 µM (top of the series) unless noted. In short, it runs like this:
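Jurkat cells carrying an NFAT-driven β-lactamase reporter and co-transfected muscarinic M1 receptor were treated with compound plus carbachol (1 uM final, an EC50 level) for 5 h at 37 °C. CCF4 loading followed for 1 h at RT; 460/530 nm ratio gave %activity.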

Test [4] in a line: Stat Signaling Pathway (AID 446; active means well fitted curve in either direction with a large enough effect, not every such curve was filed as active;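 further: ME-180 cervical cancer cells given 40 pM IL-6 alongside compound; SIE-controlled beta-lactamase reporter measured as 460/530 nm FRET emission ratio; on the % scale 0 is the no-effect control and ±100 the full control effect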). To be noted: ME-180 SIE beta-lactamase reporter, IL-6 stimulated, 5 h; at 7.69 µM (top of the series) unless noted. In short, it runs like this: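 Compound effects on IL-6-induced STAT reporter activity were measured in ME-180 cells. After overnight culture, cells were co-treated with 40 pM IL-6 for 5 hrs before beta-lactamase substrate loading at room temperature.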

Test [5] has as its target Glucocorticoid receptor (Homo sapiens) (UniProt P04150). Kind of test: GR-GFP Redistribution (AID 450;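 active means compounds whose dose series gives a full or clear partial fitted curve of increased nuclear translocation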; further: potency means the concentration at half of the fitted maximal effect). The conditions noted are these: U2OS GR-GFP nuclear translocation, laser cytometry, 2 h.
The target is the same in test [6]. Kind of test: GR-EFC Redistribution (AID 451; calls by dose curve; further: potency means the concentration at half of the fitted maximal effect). The conditions noted are these: CHO-K1 GR-EFC translocation, beta-gal luminescence, 2 h. In short, it runs like this:
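CHO-K1 cells stably expressing nuclear-localized β-gal enzyme acceptor and GR fused C-terminally to the enzyme donor fragment; ligand-driven nuclear translocation restores β-gal by complementation. Compounds titrated up to 46 uM final, 2 h at 37 °C; luminescence read.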

Test [7] concerns the target Mitogen-activated protein kinase 10 (Mus musculus) (UniProt Q61831). Kind of test: JNK3 AlphaScreen Assay (AID 530; active means well fitted curve in either direction with a large enough effect, not every such curve was filed as active;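 further: kinase came from lysate of stimulated human HepG2 cells; signal reports phosphorylation of biotinylated GST-cJun 1-79 at Ser73 with 10 µM ATP; on the % scale 0 is the no-effect control and ±100 the full control effect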). The conditions noted are these: JNK3 lysate, c-Jun phosphorylation; series mostly up to 57.1 µM. In short, it runs like this:
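Biotinylated GST-cJun(1-79) served as substrate for JNK3 in HepG2 lysates stimulated with IL-1beta and TNF-alpha. ATP was 10 uM final, pH 7.6. Ser73 phosphorylation was quantified by AlphaScreen (680 nm excitation).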

The target of test [8] is 3',5'-cyclic-AMP phosphodiesterase 4B (Homo sapiens) (UniProt Q07343). Nature of the test: qHTS Assay for Inhibitors of PDE-IV (AID 607; active means well fitted activation curve with a large enough effect in the main read-out, with a control signal flat, not every such curve was filed as active; further: % of control where 0% means no effect). To be noted: HEK293 ACTOne CNG channel cells, membrane potential fluorescence; series mostly up to 22.9 µM. In short, it runs like this:
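ACTOne HEK293 cells carry a modified cAMP-gated CNG channel and express endogenous PDE4; plated 1000 cells/well, compounds up to 22.9 uM final. Membrane-potential dye fluorescence (ex 535/em 590) was read; parental cells received 10 uM forskolin + 100 uM RO 20-1724.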
A general note: In qHTS, concentration-response curves come from the screen itself.

Test [9] addresses Cytochrome P450 3A4 (Homo sapiens) (UniProt P08684). Kind of test: qHTS Assay for Activators of Cytochrome P450 3A4 (AID 885). Further: nearly all actives have a fitted effect of over 65% in size. The conditions noted are these: recombinant CYP3A4, Luciferin-PPXE luminescence, 60 min; series mostly up to 57.1 µM. In short, it runs like this:
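CYP3A4 activity: Luciferin-PPXE O-dealkylation, 25uM substrate, 200mM KPO4, RT throughout. Read-out is luciferase luminescence; higher values reflect activation.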

The nature of test [10]: qHTS Assay for Lipid Storage Modulators (AID 1519; calls by dose curve). The conditions noted are these: Drosophila S3 cells, BODIPY lipid droplet/cell ratio, laser cytometry, cells loaded with oleic acid; for activity change, negative = inhibition: at 57.5 µM (top of the series). In short, it runs like this:
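Cells seeded at 5,000 per well were treated with compounds over a concentration series and loaded with oleic acid (400 uM, as added). Lipid droplet fluorescence (488 nm excitation, 500-530 nm channel) was read by laser-scanning cytometry and normalized to 20 uM Triacsin C.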

Test [11] concerns the target Dual specificity protein kinase CLK4 (Homo sapiens) (UniProt Q9HAZ1). Kind of test: qHTS Assay for Inhibitors of CDC-like Kinase 4 (ADP-FP Assay) (AID 1795).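 Further: recombinant human CLK4 phosphorylating RS repeat peptide at 1 µM ATP; on the % scale 0 is the no-effect control and ±100 the full control effect; nearly all actives have a fitted effect of over 60% in size.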 To be noted: Transcreener ADP fluorescence polarization; series mostly up to 50 µM. In short, it runs like this:
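FP readout: Orange Transcreener ADP2 tracer (4 nM) plus ADP antibody, read after 30 min at room temperature. Kinase step: 6.25 nM Clk4, 100 uM RS peptide, 1 uM ATP, pH 7.5, 1 h.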

Test [12] has as its target Ubiquitin carboxyl-terminal hydrolase 1 (Homo sapiens) (UniProt O94782). Kind of test: Inhibitors of USP1/UAF1: Pilot qHTS (AID 504865).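 Further: rhodamine fluorescence freed from ubiquitin-rhodamine substrate followed over time; top concentration of the series differs between compounds; on the % scale 0 is the no-effect control and ±100 the full control effect; nearly all actives have a fitted effect of over 35% in size.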 The conditions noted are these: purified USP1/UAF1, Ub-rhodamine cleavage fluorescence; series mostly up to 54.9 µM. In short, it runs like this: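 1nM USP1/UAF1 + cpd, 15 min RT; start w/ Ub-Rho 150nM final; kinetic FL 480/540 nm, 6 reads q60 s. Buffer 50mM HEPES pH 7.8, 0.5mM EDTA, 1mM TCEP, 0.01% Tween-20, 0.1 mg/ml BSA.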

Test [13] in a line: Primary qHTS for small molecule stabilizers of the endoplasmic reticulum resident proteome: Secreted ER Calcium Modulated Protein (SERCaMP) assay (AID 1508630). Further: on the % scale 0 is the no-effect control and ±100 the full control effect. The conditions noted are these: SH-SY5Y GLuc-SERCaMP (Gaussia luciferase released on ER calcium loss) secretion, thapsigargin, luminescence; series mostly up to 38.4 µM. In short, it runs like this: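 The SH-SY5Y reporter protocol was run at 3 concentrations up to 38.3 uM (primary) or 11 concentrations (follow-up): 16 h compound, 100 nM thapsigargin for 4 h, then extracellular luciferase luminescence.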

The nature of test [14]: AP1 Signaling Pathway (AID 357; active means well fitted curve in either direction with a large enough effect, not every such curve was filed as active; further: on the % scale 0 is the no-effect control and ±100 the full control effect). The conditions noted are these: ME-180 AP-1-bla reporter, EGF-induced, beta-lactamase ratio, 5 h; at 7.69 µM (top of the series) unless noted. In short, it runs like this: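 Cells are seeded overnight, exposed to compound titrations and an EC50 level of EGF for 5 hours at 37 °C, then loaded with CCF4 dye for 2.5 hours. Beta-lactamase activity under the AP-1 element is read as a blue/green ratio.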

Test [15] has as its target Cytochrome P450 2C19 (Homo sapiens) (UniProt P33261). Kind of test: qHTS Assay for Inhibitors and Substrates of Cytochrome P450 2C19 (AID 899). Further: on the % scale 0 is the no-effect control and ±100 the full control effect; nearly all actives have a fitted effect of over 60% in size. The conditions noted are these: recombinant CYP2C19, luciferin-H EGE luminescence; series mostly up to 57.1 µM. In short, it runs like this: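 Human CYP2C19 (5nM) with Luciferin-H EGE at 10uM (its KM) in 50mM KPO4 was preincubated with compound for 10 min at 37C. NADPH regeneration started a 60 min 37C reaction. Luciferin was read by luminescence, normalized to 57uM ketoconazole.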

Test [16] in a line: qHTS Assay for Identification of Small Molecule Agonists for Hypoxia Response Element Signaling Pathway (AID 914; active means well fitted activation curve with a large enough effect in the signal ratio, with a control signal flat, not every such curve was filed as active; the % refers to the signal ratio; further: % of control where 0% means no effect). The conditions noted are these: ME-180 (cervical carcinoma) HRE-bla reporter, beta-lactamase ratio, CoCl2, 17 h; activation: stronger effect = higher value. In short, it runs like this:
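Compounds in a titration series were added to ME-180 reporter cells alongside an EC50 level of CoCl2. After 17 hours, beta-lactamase activity was read as the 460nm/530nm emission ratio of CCF4, giving AC50 values.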

Test [17] is described as follows: Confirmation and Secondary Assay for Modulators of Hemoglobin Beta Chain Splicing at IVS2 654 locus (AID 910).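 Further: per-well total GFP intensity by laser scanning cytometry after 2-day treatment; % of control where 0% means no effect.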 To be noted: HeLa EGFP-654 splicing reporter, GFP fluorescence, 48 h; series mostly up to 38.3 µM. In short, it runs like this:
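HeLa cells stably carrying EGFP interrupted by mutant beta-globin IVS2-654 intron (CMV-driven) were treated with compound for 2 days at 37C; corrected splicing was scored as total peak GFP intensity per well (488 nm excitation, 500-520 nm emission).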

A short description of test [18]: Confirmation and Secondary Assay for Modulators of Hemoglobin Beta Chain Splicing at IVS2 705 locus (AID 930).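 Further: HeLa cells stably expressing the EGFP-705 splicing reporter; GFP fluorescence per well restored by corrected splicing of the IVS2-705 intron in EGFP; % of control where 0% means no effect.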 The conditions noted are these: HeLa EGFP-705 splicing reporter, GFP fluorescence, 48 h; series mostly up to 38.3 µM. In short, it runs like this:
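Assay measures total GFP intensity per well in HeLa EGFP-705 cells after 2 days with compound; mis-splicing normally truncates EGFP, so fluorescence indicates corrected splicing.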

The mark [19] stands for this setting: measured here: cell count channel max response.
[20] abbreviates: measured here: lipid channel max response.

Ubiquitin carboxyl-terminal hydrolase 1 (Homo sapiens), sequence (O94782 whole entry, looked up): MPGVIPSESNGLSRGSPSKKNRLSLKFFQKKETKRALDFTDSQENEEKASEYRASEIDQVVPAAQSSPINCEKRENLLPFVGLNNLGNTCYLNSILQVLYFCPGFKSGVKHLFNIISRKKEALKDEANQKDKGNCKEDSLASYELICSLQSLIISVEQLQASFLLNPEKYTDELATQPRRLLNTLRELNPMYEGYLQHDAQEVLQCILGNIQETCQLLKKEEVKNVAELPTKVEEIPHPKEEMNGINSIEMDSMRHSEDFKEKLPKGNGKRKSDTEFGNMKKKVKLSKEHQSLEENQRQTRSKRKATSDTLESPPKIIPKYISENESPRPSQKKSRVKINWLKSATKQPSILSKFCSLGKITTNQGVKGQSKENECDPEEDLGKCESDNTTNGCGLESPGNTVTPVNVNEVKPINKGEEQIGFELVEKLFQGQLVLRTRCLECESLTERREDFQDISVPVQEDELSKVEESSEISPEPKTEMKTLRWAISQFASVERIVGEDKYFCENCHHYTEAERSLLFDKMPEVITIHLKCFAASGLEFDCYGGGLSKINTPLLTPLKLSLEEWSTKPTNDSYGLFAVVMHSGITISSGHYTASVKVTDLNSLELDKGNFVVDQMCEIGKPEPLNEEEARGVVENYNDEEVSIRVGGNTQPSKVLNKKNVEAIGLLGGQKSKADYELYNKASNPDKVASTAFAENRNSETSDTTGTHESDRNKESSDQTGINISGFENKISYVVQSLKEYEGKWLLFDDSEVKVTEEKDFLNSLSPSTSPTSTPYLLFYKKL
3',5'-cyclic-AMP phosphodiesterase 4B (Homo sapiens), sequence (Q07343 whole entry, looked up): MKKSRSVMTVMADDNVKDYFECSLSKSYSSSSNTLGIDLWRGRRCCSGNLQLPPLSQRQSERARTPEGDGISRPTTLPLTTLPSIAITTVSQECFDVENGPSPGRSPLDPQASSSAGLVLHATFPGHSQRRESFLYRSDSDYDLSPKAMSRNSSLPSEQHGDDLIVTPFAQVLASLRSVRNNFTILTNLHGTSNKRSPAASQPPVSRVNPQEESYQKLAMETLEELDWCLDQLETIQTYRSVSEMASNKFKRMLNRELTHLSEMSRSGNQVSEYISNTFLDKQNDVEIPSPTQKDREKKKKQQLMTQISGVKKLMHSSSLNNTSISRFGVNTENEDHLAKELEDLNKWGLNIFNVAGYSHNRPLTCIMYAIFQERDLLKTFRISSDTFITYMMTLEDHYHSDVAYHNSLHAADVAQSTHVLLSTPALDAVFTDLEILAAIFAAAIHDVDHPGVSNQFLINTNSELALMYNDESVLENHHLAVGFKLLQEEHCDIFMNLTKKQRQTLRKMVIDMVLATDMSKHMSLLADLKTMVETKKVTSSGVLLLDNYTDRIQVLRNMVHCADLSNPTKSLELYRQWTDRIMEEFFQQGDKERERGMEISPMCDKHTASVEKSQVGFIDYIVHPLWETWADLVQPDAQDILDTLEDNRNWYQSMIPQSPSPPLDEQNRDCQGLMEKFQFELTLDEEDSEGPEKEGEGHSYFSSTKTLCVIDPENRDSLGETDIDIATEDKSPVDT
Cytochrome P450 3A4 (Homo sapiens), sequence (P08684 whole entry, looked up): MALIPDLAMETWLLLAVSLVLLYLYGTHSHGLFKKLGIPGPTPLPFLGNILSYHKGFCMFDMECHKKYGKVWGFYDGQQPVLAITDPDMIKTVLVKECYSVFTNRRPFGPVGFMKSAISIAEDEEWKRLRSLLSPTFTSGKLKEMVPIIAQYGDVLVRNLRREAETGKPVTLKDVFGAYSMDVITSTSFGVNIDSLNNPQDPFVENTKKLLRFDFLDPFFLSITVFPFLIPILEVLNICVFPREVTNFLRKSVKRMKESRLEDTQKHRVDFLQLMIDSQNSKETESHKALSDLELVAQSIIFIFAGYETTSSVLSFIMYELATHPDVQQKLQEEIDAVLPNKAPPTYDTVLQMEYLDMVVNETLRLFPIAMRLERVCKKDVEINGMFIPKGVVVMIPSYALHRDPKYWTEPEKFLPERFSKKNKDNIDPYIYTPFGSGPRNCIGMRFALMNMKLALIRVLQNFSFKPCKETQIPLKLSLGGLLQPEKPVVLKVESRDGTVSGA
Glucocorticoid receptor (Homo sapiens), sequence (P04150 whole entry, looked up): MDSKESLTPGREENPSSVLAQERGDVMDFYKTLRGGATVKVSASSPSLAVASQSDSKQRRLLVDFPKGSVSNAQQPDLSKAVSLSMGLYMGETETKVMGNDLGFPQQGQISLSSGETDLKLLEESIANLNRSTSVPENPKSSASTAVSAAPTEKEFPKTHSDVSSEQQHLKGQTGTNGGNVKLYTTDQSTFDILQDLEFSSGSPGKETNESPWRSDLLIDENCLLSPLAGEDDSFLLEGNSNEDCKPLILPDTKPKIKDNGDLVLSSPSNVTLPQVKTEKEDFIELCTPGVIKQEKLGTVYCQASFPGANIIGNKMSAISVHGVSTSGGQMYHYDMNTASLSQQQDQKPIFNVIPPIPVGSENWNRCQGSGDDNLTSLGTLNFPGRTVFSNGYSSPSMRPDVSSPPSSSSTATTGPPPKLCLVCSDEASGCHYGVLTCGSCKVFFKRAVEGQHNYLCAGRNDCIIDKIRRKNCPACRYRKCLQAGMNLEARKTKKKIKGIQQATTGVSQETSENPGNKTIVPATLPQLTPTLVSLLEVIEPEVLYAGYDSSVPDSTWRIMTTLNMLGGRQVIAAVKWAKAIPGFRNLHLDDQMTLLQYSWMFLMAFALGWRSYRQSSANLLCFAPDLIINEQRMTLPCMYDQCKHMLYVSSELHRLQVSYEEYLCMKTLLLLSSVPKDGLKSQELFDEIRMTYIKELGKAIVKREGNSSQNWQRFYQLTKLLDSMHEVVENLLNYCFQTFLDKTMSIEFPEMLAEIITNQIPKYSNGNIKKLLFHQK
Dual specificity protein kinase CLK4 (Homo sapiens), sequence (Q9HAZ1 whole entry, looked up): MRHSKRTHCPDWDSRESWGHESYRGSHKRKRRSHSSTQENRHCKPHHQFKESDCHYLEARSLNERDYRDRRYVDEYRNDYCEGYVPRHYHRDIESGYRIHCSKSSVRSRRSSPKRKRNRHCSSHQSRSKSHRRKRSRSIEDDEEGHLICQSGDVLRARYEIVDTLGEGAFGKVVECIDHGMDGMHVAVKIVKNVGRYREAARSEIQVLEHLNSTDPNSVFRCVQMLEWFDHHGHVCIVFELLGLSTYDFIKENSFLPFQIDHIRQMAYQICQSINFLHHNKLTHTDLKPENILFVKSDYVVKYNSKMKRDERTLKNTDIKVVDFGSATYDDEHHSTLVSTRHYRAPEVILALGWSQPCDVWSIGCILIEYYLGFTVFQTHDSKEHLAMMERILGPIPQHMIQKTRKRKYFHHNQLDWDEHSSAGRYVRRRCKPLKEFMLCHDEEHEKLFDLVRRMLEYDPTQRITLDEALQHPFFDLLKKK
Cytochrome P450 1A2 (Homo sapiens), sequence (P05177 whole entry, looked up): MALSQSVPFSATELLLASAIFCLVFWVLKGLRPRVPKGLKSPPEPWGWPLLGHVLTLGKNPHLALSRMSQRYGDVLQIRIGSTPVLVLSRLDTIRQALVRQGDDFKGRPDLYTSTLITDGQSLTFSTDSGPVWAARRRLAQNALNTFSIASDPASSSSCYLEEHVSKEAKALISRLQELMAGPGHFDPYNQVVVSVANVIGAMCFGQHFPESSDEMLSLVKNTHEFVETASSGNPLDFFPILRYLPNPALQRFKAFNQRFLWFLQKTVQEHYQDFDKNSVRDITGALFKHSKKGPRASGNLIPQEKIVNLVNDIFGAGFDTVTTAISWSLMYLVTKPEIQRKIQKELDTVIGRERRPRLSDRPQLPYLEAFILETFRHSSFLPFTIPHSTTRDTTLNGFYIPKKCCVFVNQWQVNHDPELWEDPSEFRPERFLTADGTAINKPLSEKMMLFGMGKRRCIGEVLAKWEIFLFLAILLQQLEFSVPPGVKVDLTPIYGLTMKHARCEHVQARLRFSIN
Lysosomal acid glucosylceramidase (Homo sapiens), sequence (P04062 whole entry, looked up): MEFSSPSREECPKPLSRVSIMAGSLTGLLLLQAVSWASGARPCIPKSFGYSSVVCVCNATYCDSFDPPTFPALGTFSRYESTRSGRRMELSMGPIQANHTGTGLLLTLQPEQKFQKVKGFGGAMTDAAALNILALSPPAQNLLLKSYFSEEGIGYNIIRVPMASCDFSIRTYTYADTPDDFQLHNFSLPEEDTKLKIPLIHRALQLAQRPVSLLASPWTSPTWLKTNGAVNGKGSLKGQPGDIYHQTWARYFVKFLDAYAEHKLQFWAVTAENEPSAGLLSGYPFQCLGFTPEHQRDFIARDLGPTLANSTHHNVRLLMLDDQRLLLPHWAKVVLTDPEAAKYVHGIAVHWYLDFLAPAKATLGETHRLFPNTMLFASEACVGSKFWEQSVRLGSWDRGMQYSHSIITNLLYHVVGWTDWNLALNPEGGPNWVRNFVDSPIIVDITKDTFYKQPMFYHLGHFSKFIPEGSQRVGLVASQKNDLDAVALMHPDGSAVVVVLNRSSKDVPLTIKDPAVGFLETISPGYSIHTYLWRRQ
Cytochrome P450 2C19 (Homo sapiens), sequence (P33261 whole entry, looked up): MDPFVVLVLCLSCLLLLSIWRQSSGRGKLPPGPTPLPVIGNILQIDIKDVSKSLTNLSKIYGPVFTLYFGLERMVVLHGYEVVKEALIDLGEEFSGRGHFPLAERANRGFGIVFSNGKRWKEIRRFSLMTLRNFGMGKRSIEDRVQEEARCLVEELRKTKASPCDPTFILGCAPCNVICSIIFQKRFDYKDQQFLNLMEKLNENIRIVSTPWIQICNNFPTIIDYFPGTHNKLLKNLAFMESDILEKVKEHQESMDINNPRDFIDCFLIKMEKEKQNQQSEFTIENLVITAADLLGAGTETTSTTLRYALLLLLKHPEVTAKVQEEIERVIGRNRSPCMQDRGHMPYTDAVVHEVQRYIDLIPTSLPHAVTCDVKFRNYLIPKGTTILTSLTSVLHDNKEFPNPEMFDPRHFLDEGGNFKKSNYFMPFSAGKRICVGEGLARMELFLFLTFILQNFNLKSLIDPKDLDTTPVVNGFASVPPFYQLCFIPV

As to `COc1ccc(CNc2cc(-c3ccoc3)ncn2)c(OC)c1`, the Potency in test [1] was > 11.4 µM (inactive); in test [2] it was 15.8 µM (active); in test [5] it was > 46 µM (inactive); in test [6], > 46 µM (inactive). In addition, the activity change, negative = inhibition in test [3] is 0.143% (inactive); in test [10] it was 8.38% (inactive). Also, the activity, negative = inhibition in [4] was 19.9% (inactive). For the same compound, the call in test [7] was inactive. In addition, the Potency entry in test [8], in test [9], in test [11], in test [12] and in test [13] was “inactive” in each case. The values for the max response in test [10] (setting [19]) and in [10] (setting [20]) were 31.5% and 38.7%, respectively.
Take `CCNc1ncc2nc(C)c(=O)n(-c3ccc(OC)cc3)c2n1`: the Potency in test [1] is > 11.4 µM (inactive); in [2], 15.8 µM (active); in test [5] it was > 9.22 µM (inactive); in test [6] it was > 46 µM (inactive). Further, the activity change, negative = inhibition is -29.8% (inactive) in [14], 14.3% (inactive) in test [3] and 4.59% (inactive) in test [10]. The activity, negative = inhibition in test [4] is -9.6% (inactive). Moreover, the call in [7] was inactive. The Potency entry in test [15], in test [11], in test [12] and in test [13] was “inactive” throughout. The activation in [16] is -10.1% (inactive). In addition, the max response in test [10] (setting [19]) amounted to 11.9%; in [10] (setting [20]), 15%.
`COc1cccc(Cn2c(=O)cnc3cnc(Oc4ccccc4)nc32)c1`: the Potency in test [1] was > 11.4 µM (inactive); in test [5], > 9.22 µM (inactive); in test [6], > 46 µM (inactive). In addition, the activity change, negative = inhibition was -13.9% (inactive) in [14], -0.253% (inactive) in [3] and -0.165% (inactive) in test [10]. For the same compound, the activity, negative = inhibition in test [4] was -14.7% (inactive). In addition, the compound was classed as inactive in test [7]. The max response was found to be 3.98% in [10] (setting [19]) and 3.52% in test [10] (setting [20]). Moreover, the Potency entry in test [11], in test [12] and in [13] was “inactive” throughout.
In the case of `CNc1ccnc(-c2c(C)noc2C)n1`, the Potency was > 11.4 µM (inactive) in [1], 1.26 µM (active) in test [2], > 46 µM (inactive) in [5] and > 46 µM (inactive) in [6]. Also, the activity change, negative = inhibition in [14] was 2.46% (inactive); in test [3] it was 1.59% (inactive); in test [10], 4.8% (inactive). The activity, negative = inhibition in test [4] is 12.4% (inactive). The outcome in test [7], in [17] and in test [18] was inactive. Also, the Potency result in [8], in [9], in test [15], in test [12] and in [13] was “inactive” throughout. The activation in [16] was 11.5% (inactive). Moreover, the max response in test [10] (setting [19]) is -12.7%; in test [10] (setting [20]), -8.12%.
For the compound `COc1cccc(Nc2ncc3nc(-c4cn(C)c5ccccc45)c(=O)n(CCC#N)c3n2)c1`, the Potency in test [1] is > 11.4 µM (inactive); in test [2] it was 20 µM (active); in test [5], > 9.22 µM (inactive); in test [6], > 46 µM (inactive). Also, the activity change, negative = inhibition in [14] is -25.6% (inactive); in test [3] it was -5.99% (inactive); in test [10], 2.44% (inactive). Moreover, in test [4], the activity, negative = inhibition was -9.25% (inactive). Also, the call in test [7] was inactive. Also, the Potency entry in test [8], in test [9], in test [11], in [12] and in test [13] was “inactive” each time. Also, the max response in test [10] (setting [19]) amounted to 27%; in [10] (setting [20]) it was 27.4%.
In the case of `COCCNc1cc(-c2c(C)noc2C)ncn1`, the Potency in test [1] is > 11.4 µM (inactive); in test [2] it was 10 µM (active); in test [5], > 46 µM (inactive); in [6] it was > 46 µM (inactive). Moreover, the activity change, negative = inhibition in [14] was -3.45% (inactive); in test [3], 3.73% (inactive); in test [10] it was 8.14% (inactive). The activity, negative = inhibition in [4] is 0.472% (inactive). For the same compound, the compound was called inactive in test [7]. Further, the Potency entry in test [8], in test [12] and in [13] was “inactive” each time. Moreover, the figures for the max response in test [10] (setting [19]) and in test [10] (setting [20]) were 13% and 22.2%, respectively.
